SSB-PriA inh – K. pneumoniae PriA-SSBct interaction inhibition. inhibition, % at 33 µM. AlphaScreen SSBct-PriA binding, biotinylated peptide. 0.6% of 430,000 active. AID 1272365; in the data active means inhibition mostly above about 37%, no sharp cut-off; inactive means mostly below about 20%;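 further: plate controls were negative control peptide for no effect and reference peptide for full effect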
SARS 3CLpro inh-1 – SARS-CoV 3CLpro protease inhibition. AID 1706. recombinant SARS-CoV 3CLpro, quenched FRET peptide cleavage. inhibition, % at 6 µM. 0.14% of 290,000 active; in the data active means inhibition above about 12%
BJeLR viability – kills HRASV12-expressing BJeLR cells; BJeLR (HRASV12) viability, CellTiter-Glo ATP luminescence, 48 h; inhibition, % (no concentration beside the values); AID 1554; 0.17% of 300,000 active; in the data active means inhibition above about 50%
SARS 3CLpro inh-2 – SARS 3CLpro inhibition, confirmation assay. shares compounds with SARS 3CLpro inh-1. QFRET protease activity assay. inhibition, % at 6 µM. 36% of 380 active. AID 1879; in the data active means inhibition above about 13%
* = called active by the depositor. A selection: hits, their analogues and other compounds. The true share with any hit is near 0.78%.

`Cc1nc(NCCNC(=O)C2CCCO2)cc(Nc2ccccn2)n1` (stereo unspecified) gave SSB-PriA inh -17.0.
`Cc1ccc(NS(=O)(=O)c2ccc(-c3cnc(C4CC4)o3)cc2)cc1` gave SSB-PriA inh 14.8, SARS 3CLpro inh-1 4.0 and BJeLR viability 1.0.
COc1ccc(Cl)cc1NC(=O)CN1CCN(c2ccc(F)cc2)CC1 was read as SSB-PriA inh -29.0.
For NC(=O)CCn1c(C(=O)c2cccc([N+](=O)[O-])c2)c2ccccc2[n+]1[O-] the results were SSB-PriA inh 5.0, SARS 3CLpro inh-1 26.5*, BJeLR viability -5.2 and SARS 3CLpro inh-2 25.5*.
Screening CCCOc1ccc(S(=O)(=O)NCc2ccc3c(c2)OCO3)cc1 returned SSB-PriA inh 2.0.
For COc1cc(NS(=O)(=O)c2ccc(N3C(=O)C4C5C=CC(C5)C4C3=O)cc2)nc(OC)n1 (stereo unspecified) the results were SSB-PriA inh -13.0.
Cc1ccc(NC(=O)Cn2ncn3nc4c(c3c2=O)CCCC4)c(C)c1 was read as SSB-PriA inh -3.0.
For CCOc1ncc(NS(=O)(=O)c2cccs2)c(N(C)C)n1 the results were SSB-PriA inh 17.0.
For Cc1ccc(/C=C/C(=O)c2cc(Br)ccc2OC(=O)c2ccco2)cc1 the results were SSB-PriA inh -13.8, SARS 3CLpro inh-1 23.1*, BJeLR viability 9.6 and SARS 3CLpro inh-2 32.4*.
For COc1cc(OC)c2c(-c3ccccc3)cc(=O)oc2c1C(CCN1CCCCC1)c1ccc2c(c1)OCO2 (stereo unspecified) the results were SSB-PriA inh 25.1 and BJeLR viability 15.8.
Screening O=C(/C=C/c1ccc([N+](=O)[O-])cc1)Nc1nnc(-c2ccc3c(c2)CCCC3)o1 returned SSB-PriA inh -4.0.
`Cc1cc(C(=O)NC2CCCc3c2cnn3-c2ccc(C(C)(C)C)cc2)n[nH]1` (stereo unspecified) gave SSB-PriA inh -8.7, SARS 3CLpro inh-1 13.2*, BJeLR viability -4.8 and SARS 3CLpro inh-2 1.6.
Screening C[C@@]12C(=O)N(c3cccc(F)c3)C(=O)N1[C@H](c1ccc(F)cc1)[C@@H]1C(=O)N(C3CCCCC3)C(=O)[C@@H]12 returned SSB-PriA inh 8.8, SARS 3CLpro inh-1 13.5*, BJeLR viability -4.8 and SARS 3CLpro inh-2 5.8.
For O=C(Cc1ccc2c(c1)OCO2)Nc1nc2c(s1)C(=O)NCCC2 the results were SSB-PriA inh -1.0.
Cc1cc([C@@H](O)CCNC(=O)c2c(-c3ccccc3Cl)noc2C)c(C)o1 was read as SSB-PriA inh -3.0.
COc1ccc(C2=NN(C(C)=O)C(c3c(OC)ccc4ccccc34)C2)cc1OC (stereo unspecified) was read as SSB-PriA inh -7.0.
`O=[N+]([O-])c1ccccc1/C=C/C=N/n1c(-c2ccco2)n[nH]c1=S` gave SARS 3CLpro inh-1 15.3*, BJeLR viability -0.6 and SARS 3CLpro inh-2 4.1.
COc1cc(OC)cc(-c2nc(NC(=O)c3cccc(N4C(=O)NC5CC4(C)Oc4ccccc45)c3)n[nH]2)c1 (stereo unspecified) was read as SSB-PriA inh -13.0.
For O=C(c1ccccc1C(F)(F)F)N1CC(N2C(=O)CCC2=O)C1 the results were SSB-PriA inh -3.0.
COc1ccccc1C(=O)Nc1nc2ccccc2s1 was read as SSB-PriA inh -8.2, SARS 3CLpro inh-1 12.9*, BJeLR viability 45.9 and SARS 3CLpro inh-2 -0.1.
O=C(NCCn1ccc(-c2ccsc2)n1)NC(c1ccccc1)c1ccccc1 was read as SSB-PriA inh -3.0.
COc1ccc(Nc2nc(NC(C)(C)C)nc(N3CCOCC3)n2)c(OC)c1 was read as SSB-PriA inh 15.9, SARS 3CLpro inh-1 0.1 and BJeLR viability -2.1.
Screening CC(C)(C)OC(=O)[C@H](Cc1ccccc1)NC(=O)c1nc[nH]c1C(=O)N[C@@H](Cc1ccccc1)C(=O)OC(C)(C)C returned SSB-PriA inh -1.6 and BJeLR viability 3.2.
For CCOC(=O)CCc1c(C)c(C#N)c2nc3ccccc3n2c1Cl the results were SSB-PriA inh -8.0.
Screening O=C(CCl)N1N=C(c2cccs2)CC1c1ccco1 (stereo unspecified) returned SSB-PriA inh -5.0, SARS 3CLpro inh-1 38.5*, BJeLR viability 22.7 and SARS 3CLpro inh-2 83.4*.
Cc1nn2c(=O)[nH]c(SCC(=O)NCc3ccc(F)cc3)nc2c1-c1ccccc1 was read as SSB-PriA inh -3.0.
For COc1ccc(Cl)cc1NC(=O)CN(C)C(=O)c1ccc(OCc2ccccc2)c(OC)c1 the results were SSB-PriA inh 0.7 and BJeLR viability -4.1.
COc1ccccc1/C=C/C(=O)c1cc(Br)ccc1OC(=O)c1ccco1 was read as SSB-PriA inh 12.1, SARS 3CLpro inh-1 14.8*, BJeLR viability 17.2 and SARS 3CLpro inh-2 50.0*.
For CSc1ccc(CCC(=O)NC2CC3CCC(C2)N3S(C)(=O)=O)cc1 (stereo unspecified) the results were SSB-PriA inh -16.0.
For CC(=O)Nc1ccc(NC(=S)NC(=O)C2CCCC2)cc1 the results were SSB-PriA inh -10.0, SARS 3CLpro inh-1 1.0 and BJeLR viability 0.4.
For O=c1cc(O)nc(-c2ccccn2)[nH]1 the results were SSB-PriA inh 44.7.
CCOc1cc(C(N)=O)cc(Br)c1OC was read as SSB-PriA inh -18.0, SARS 3CLpro inh-1 15.0*, BJeLR viability 16.9 and SARS 3CLpro inh-2 -1.1.
`COC(=O)c1ccccc1NC(=O)c1ccc2c(c1)OCCCO2` gave SSB-PriA inh -14.9, SARS 3CLpro inh-1 12.4*, BJeLR viability 3.1 and SARS 3CLpro inh-2 -1.8.
Screening Cc1ccc(C(=O)c2c3ccc(C(F)(F)F)cc3[n+]([O-])n2CCC(N)=O)cc1 returned SSB-PriA inh -2.0, SARS 3CLpro inh-1 26.8*, BJeLR viability 4.4 and SARS 3CLpro inh-2 21.3*.
O=C(O)c1ccc(Br)cn1 was read as SSB-PriA inh -3.4, SARS 3CLpro inh-1 -0.7 and BJeLR viability -10.9.
Screening Cc1ccc(-n2nnnc2SCC(=O)NC(C(=O)O)(c2ccccc2)c2ccccc2)cc1C returned SSB-PriA inh -7.9, SARS 3CLpro inh-1 14.2*, BJeLR viability -5.3 and SARS 3CLpro inh-2 4.2.
CCSc1cccc(C(=O)Nc2nnc(-c3ccccc3OC)o2)c1 was read as SSB-PriA inh -19.0.
For Cc1ccc(NC(=O)Cn2nc(-c3cccc(Br)c3)ccc2=O)c(C)c1 the results were SSB-PriA inh 3.0.
For O=C(CSc1ccccc1)Nc1nnc(Cc2ccccc2)o1 the results were SSB-PriA inh -4.0.
`CCc1ccc(NC(=O)c2cc3ccccc3o/c2=N/NS(=O)(=O)c2ccc(F)c(Cl)c2)cc1` gave SSB-PriA inh 0.0.
Screening CCc1nc(N2CCN(C(=O)CCl)CC2)c2c3c(sc2n1)CC(C)CC3 (stereo unspecified) returned SSB-PriA inh 5.2, SARS 3CLpro inh-1 37.7*, BJeLR viability 38.3 and SARS 3CLpro inh-2 63.2*.
